Experimental data published in PubChem BioAssay (NCATS).
Results filed as inconclusive are left out. A call without a number means that no potency is given here. A number with no mark means an inactive call. Activity calls are given as the source filed them. The call rests on the fitted dose curve; in most records, active means well fitted curve in the direction sought with a large enough effect; inconclusive means small, poorly fitted or top-dose-only effect, or another doubt; inactive means no such curve, though single readings can be large; an effect the other way counts as inactive or inconclusive.

Tests used:
[1] = test system: Zika virus NS2B-NS3 protease; test: Primary screen GU AMC qHTS for Zika virus inhibitors (AID 1347154); further: nearly all actives have a fitted effect of over 70% in size
Summary of the method: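 Unlinked Zika NS2B hydrophilic domain/NS3 protease domain noncovalent complex (25 nM final) in 10 mM Tris-HCl pH 8.0, 0.01% Tween 20, with AMC peptide substrate. Fluorescence (ex 340, em 450 nm) change over 15 min, room temperature; percent inhibition fitted to 4-parameter Hill equation.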

[2] = test system: Zika virus NS2B-NS3 protease (unlinked complex); test: Primary screen GU Rhodamine qHTS for Zika virus inhibitors: Unlinked NS2B-NS3 protease assay (AID 1347159); further: nearly all actives have a fitted effect of over 60% in size
Summary of the method: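 Compounds, tested up to 114 microM, were incubated for 15 minutes with 25 nM unlinked NS2B-NS3 protease at pH 8.0. Cleavage of 1.5 microM Rhodamine110 substrate was then followed by fluorescence for 15 minutes.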

[3] = test system: Zika virus NS2B-NS3 protease (linked construct); test: Primary screen NINDS Rhodamine qHTS for Zika virus inhibitors (AID 1347160); settings: outcome: dose series up to 57.1 µM; further: nearly all actives have a fitted effect of over 55% in size
Summary of the method: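 Percent inhibition, normalized to uninhibited and enzyme-free controls, is fitted to a 4-parameter Hill equation. Fluorescence change comes from a 15-min cleavage of 1.5 microM bis-peptide Rhodamine110 substrate by 25 nM linked NS2B-NS3 at room temperature.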

## Cc1cc2c(cc1CC(=O)c1sccc1S(=O)(=O)Nc1onc(C)c1Cl)OCO2
[1]
  Potency: inactive

## CN1CCN(CCCN2c3ccccc3Sc3ccc(S(=O)(=O)N(C)C)cc32)CC1
[1]
  Potency: inactive

## CCCCC(=O)O[C@]1(C(=O)CO)CC[C@H]2[C@@H]3CCC4=CC(=O)CC[C@]4(C)[C@H]3[C@@H](O)C[C@@]21C
[1]
  Potency: inactive

## Cc1c(C(N)=O)cc([N+](=O)[O-])cc1[N+](=O)[O-]
[1]
  Potency: inactive

## NCCCC[C@H](N[C@@H](CCc1ccccc1)C(=O)O)C(=O)N1CCC[C@H]1C(=O)O
[1]
  Potency: inactive

## CCCC(=O)Nc1ccc(OCC(O)CNC(C)C)c(C(C)=O)c1 (stereo unspecified)
[1]
  Potency: inactive

## CCN(CC)CCNC(=O)COc1ccc(Cl)cc1
[1]
  Potency: inactive

## Nc1ccc(C(=O)O)cc1
[1]
  Potency: inactive

## Oc1c(I)cc(Cl)c2cccnc12
[1]
  Potency: inactive

## C[C@]12CC[C@H]3[C@@H](CCC4=CC(=O)CC[C@@]43C)[C@@H]1CC[C@@H]2C(=O)CO
[1]
  Potency: inactive

## CN(C)CC/C=C1\c2ccccc2Sc2ccc(Cl)cc21
[1]
  Potency: inactive

## CC(=O)Oc1ccc(C(=C2CCCCC2)c2ccc(OC(C)=O)cc2)cc1
[1]
  Potency: inactive

## Cc1c(C(C)C)c(=O)n(-c2ccccc2)n1C
[1]
  Potency: inactive

## COc1cccc(CCc2ccccc2OCC(CN(C)C)OC(=O)CCC(=O)O)c1 (stereo unspecified)
[1]
  Potency: inactive

## COC(=O)CCc1ccc(OCC(O)CNC(C)C)cc1 (stereo unspecified)
[1]
  Potency: inactive
[2]
  outcome: inactive
[3]
  outcome: inactive

## COC(=O)C1=C(C)NC(C)=C(C(=O)O[C@@H]2CCCN(Cc3ccccc3)C2)[C@@H]1c1cccc([N+](=O)[O-])c1
[1]
  Potency: inactive
[2]
  outcome: inactive
[3]
  outcome: inactive

## CC(=O)OCC(=O)[C@@]1(O)CC[C@H]2[C@@H]3CCC4=CC(=O)C=C[C@]4(C)[C@H]3[C@@H](O)C[C@@]21C
[1]
  Potency: inactive
[2]
  outcome: inactive
[3]
  outcome: inactive

## CN1CCN(C(c2ccccc2)c2ccccc2)CC1
[1]
  Potency: inactive
[2]
  outcome: inactive
[3]
  outcome: inactive

## O=C1[C@H]2CCCC[C@H]2C(=O)N1CCCCN1CCN(c2nsc3ccccc23)CC1
[1]
  Potency: inactive

## CCCCCCCCCCOCC(O)CN (stereo unspecified)
[1]
  Potency: inactive

## CC(=O)OCC(=O)[C@@]1(O)[C@H](C)C[C@H]2[C@@H]3CCC4=CC(=O)C=C[C@]4(C)[C@@]3(F)[C@@H](O)C[C@@]21C
[1]
  Potency: inactive
[2]
  outcome: inactive
[3]
  outcome: inactive
